Results on 8 molecules are retold here after PubChem BioAssay.

Test [1] can be described thus: compound effects on lung adenocarcinoma cell viability – A549, calcein-AM fluorescence, 48 h, basal, profiling panel (AID 1162). Also: test concentration not given here. The following applies: higher = more signal.
A short description of test [2]: compound effects on differentiated 3T3-L1 adipocyte viability – cell-based, 3T3-L1 adipocytes, calcein-AM fluorescence, 48 h, basal, profiling panel (AID 1163). Also: test concentration not given here. The following applies: 3T3-L1 adipocytes viability, higher = more signal.
Test [3] in a line: compound effects on hepatocellular carcinoma cell viability – HepG2, calcein-AM fluorescence, 48 h, basal, profiling panel (AID 1164). Also: test concentration not given here. The following applies: higher = more signal.
Test [4] in a line: compound effects on multiple myeloma cell viability – MM1S, calcein-AM fluorescence, 48 h, basal, profiling panel (AID 1165).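 Also: viability of MM1S multiple myeloma cells under basal unstimulated conditions; test concentration not given here.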 The settings on record: higher = more signal.
Test [5] in a line: calcein-AM signal in unstimulated myeloma cells – cell-based, calcein-AM fluorescence, 48 h, PK04 Diversity Set, profiling panel (AID 1166).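 Also: cells grown under basal conditions without added stimulus; test concentration not given here.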 The following applies: RPMI8226 myeloma viability, higher = more signal.
A short description of test [6]: JC-1 mitochondrial signal, unstimulated HepG2 cells – cell-based, JC-1 fluorescence, 24 h, 100 nL compound, profiling panel (AID 1167). Also: test concentration not given here. The following applies: HepG2 mitochondrial potential, higher = more signal.
Test [7] can be described thus: JC-1 mitochondrial signal, unstimulated adipocytes – cell-based, JC-1 fluorescence, 3T3-L1 adipocytes, 24 h, 100 nL compound, profiling panel (AID 1168). Also: test concentration not given here. The following applies: JC-1 mitochondrial fluorescence, higher = more signal, called active from +8 up or from −8 down.
Test [8] in a line: JC-1 mitochondrial signal, unstimulated myeloma cells – cell-based, JC-1 fluorescence, RPMI8226, 24 h, 100 nL compound, profiling panel (AID 1169). Also: test concentration not given here. The settings on record: JC-1 mitochondrial potential fluorescence, higher = more signal.
The nature of test [9]: JC-1 mitochondrial signal, unstimulated MM1S myeloma – cell-based, JC-1 fluorescence, 24 h, 100 nL compound, profiling panel (AID 1170). Also: test concentration not given here. The following applies: MM1S mitochondrial potential, higher = more signal.
Test [10] in a line: resazurin metabolic signal in A549 cells – cell-based, resazurin fluorescence, 24 h, PK04 Diversity Set, profiling panel (AID 1171). Also: test concentration not given here. The following applies: A549 viability, higher = more signal, called active from +8 up or from −8 down.
Test [11] in a line: resazurin metabolic signal in HepG2 cells – cell-based, resazurin fluorescence, 24 h, PK04 Diversity Set, profiling panel (AID 1172). Also: test concentration not given here. The following applies: HepG2 viability, higher = more signal.
A short description of test [12]: budding yeast growth changes without added modifier – OD600, strain BY4716, 24 h, basal condition, primary screen (AID 1173). The following applies: S. cerevisiae BY4716 growth, OD600, 24 h; higher = more signal, called active from +8 up or from −8 down.
The nature of test [13]: viability profiling in MM1S myeloma cells – cell-based, resazurin fluorescence, basal, 24 h, PK04 Diversity Set, profiling panel (AID 1174). Also: test concentration not given here. The following applies: higher = more signal, called active from +8 up or from −8 down.
For test [14], the target named is Dihydroorotate dehydrogenase (quinone), mitochondrial (Plasmodium falciparum (isolate 3D7)) (UniProt Q08210). The experiment in a line: inhibition of P. falciparum DHODH – biochemical, C-terminal His tag, absorbance 600 nm, primary screen (AID 1175).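 Also: recombinant parasite enzyme with a five histidine tag at its C terminus; test concentration not given here.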 The following applies: PfDHODH enzyme, DCIP absorbance 600 nm; higher = more signal, called active from +8 up or from −8 down.

Test [15] can be described thus: inhibition of PAO1 biofilm formation – strain PAO1, LB-PBS medium, absorbance 600 nm, primary screen (AID 1176). Also: test concentration not given here. The following applies: P. aeruginosa PAO1 growth/biofilm, A600, 12 h; higher = more signal.
The nature of test [16]: growth modulation of vineyard yeast isolate – strain RM11-1a, OD600, basal, 24 h, primary screen (AID 1177).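 Also: cultures grown under basal conditions with no added stressor; test concentration not given here.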 The settings on record: S. cerevisiae RM11-1a growth, OD600, 24 h; higher = more signal, called active from +8 up or from −8 down.
The nature of test [17]: growth of efflux-deficient E. coli DRC39 – strain DRC39, OD650, 24 h, E. coli filamentation inducers, primary screen (AID 1178).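 Also: growth measured as culture turbidity by optical density at 650 nm; test concentration not given here.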 The settings on record: E. coli DRC39 acrAB, higher = more signal, called active from +8 up or from −8 down.
The nature of test [18]: growth of efflux-deficient E. coli DRC39 – strain DRC39, OD650, 48 h, E. coli filamentation inducers, primary screen (AID 1179).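 Also: screen aims at cell division blockers that make cells filament.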 The following applies: E. coli DRC39 delta-acrAB growth, higher = more signal, called active from +8 up or from −8 down.
A short description of test [19]: viability profiling in RPMI8226 myeloma cells – cell-based, resazurin fluorescence, basal, 24 h, PK04 Diversity Set, profiling panel (AID 1180).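 Also: RPMI8826 multiple myeloma cell line at 5000 cells per well; test concentration not given here.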 The following applies: higher = more signal.
For test [20], the target named is E3 ubiquitin-protein ligase XIAP (Homo sapiens) (UniProt P98170). The experiment in a line: small molecules binding XIAP protein – biophysical, small-molecule microarray, fluorescence 635 nm, primary screen (AID 1181).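 Also: score merges 667 nm emission and signal to noise over triplicate slides.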 The following applies: higher = more signal.

Active and inactive are the calls of the source. Unless noted, no rule for the calls is given here.

Chain of Dihydroorotate dehydrogenase (quinone), mitochondrial (Plasmodium falciparum (isolate 3D7)) (Q08210 whole entry, looked up): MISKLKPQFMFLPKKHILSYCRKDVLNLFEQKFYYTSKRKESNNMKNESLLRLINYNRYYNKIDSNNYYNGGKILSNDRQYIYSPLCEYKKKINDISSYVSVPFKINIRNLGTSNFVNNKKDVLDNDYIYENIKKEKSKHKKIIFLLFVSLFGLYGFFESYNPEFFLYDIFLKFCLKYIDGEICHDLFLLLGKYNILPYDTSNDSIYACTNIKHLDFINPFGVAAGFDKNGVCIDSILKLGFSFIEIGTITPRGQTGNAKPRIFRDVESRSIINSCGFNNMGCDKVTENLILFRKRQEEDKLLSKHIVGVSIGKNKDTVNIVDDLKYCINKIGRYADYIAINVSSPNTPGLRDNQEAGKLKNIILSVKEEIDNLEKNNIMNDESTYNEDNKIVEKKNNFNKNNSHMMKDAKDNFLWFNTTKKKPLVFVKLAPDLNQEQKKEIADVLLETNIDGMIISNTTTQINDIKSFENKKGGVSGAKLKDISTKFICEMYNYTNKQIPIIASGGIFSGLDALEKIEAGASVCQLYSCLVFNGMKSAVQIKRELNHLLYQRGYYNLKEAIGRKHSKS
Chain of E3 ubiquitin-protein ligase XIAP (Homo sapiens) (P98170 whole entry, looked up): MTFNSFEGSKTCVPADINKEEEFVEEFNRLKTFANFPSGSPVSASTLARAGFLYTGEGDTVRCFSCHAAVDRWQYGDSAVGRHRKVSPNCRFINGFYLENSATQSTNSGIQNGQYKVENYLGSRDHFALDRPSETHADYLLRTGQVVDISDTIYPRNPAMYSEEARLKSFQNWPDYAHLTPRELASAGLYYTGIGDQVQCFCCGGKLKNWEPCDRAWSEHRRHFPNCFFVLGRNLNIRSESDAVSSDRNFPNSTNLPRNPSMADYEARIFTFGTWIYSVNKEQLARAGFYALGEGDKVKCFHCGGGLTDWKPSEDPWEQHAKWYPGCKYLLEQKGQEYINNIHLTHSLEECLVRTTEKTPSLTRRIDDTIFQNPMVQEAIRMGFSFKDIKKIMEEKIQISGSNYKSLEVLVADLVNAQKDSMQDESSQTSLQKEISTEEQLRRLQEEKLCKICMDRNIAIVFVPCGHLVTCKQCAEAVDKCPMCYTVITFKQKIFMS

For `COC(=O)[C@@]1(Cc2ccc(OC)cc2)[C@H]2c3cc(C(=O)N(C)C)n(C)c3C[C@H]2CN1C(=O)c1ccccc1`, the z-score in [1] was -1.37; in test [2], 0.288; in test [3] it was -1.7; in test [4] it was -2.27; in test [5], -2.47; in test [6] it was 2.66. Further, the z-score was -0.536 (inactive) in [7]; -0.701 in test [8]; -1.17 in test [9]; -0.482 (inactive) in [10]; -0.105 in test [11]; 1.3 (inactive) in [12]. Moreover, the z-score is -2.26 (inactive) in test [13]; 0.976 (inactive) in test [15]; 0.241 (inactive) in test [16]; -0.372 (inactive) in test [17]; -1.28 (inactive) in test [18]; -2.45 in test [19]. Further, the figures for the composite z-score in test [14] and in test [20] were -0.342 (inactive) and 0.0279, respectively.
As for `CCOC(=O)C[C@H]1[C@H](OC(=O)c2ccc(C(=O)c3ccccc3)cc2)[C@@H](NC(=O)c2ccccc2)c2cc(OCCCO)ccc2N1C(=O)Cc1ccc(OC)cc1`, the z-score in test [1] was 1.21; in test [2] it was -0.0981; in [3], 0.316; in test [4], -0.797; in test [5], 0.0179; in test [6], 1.95. Also, the z-score in [7] is 0.591 (inactive); in [8], -0.696; in [9] it was -0.231; in [10], 0.261 (inactive); in [11], 0.844; in test [12], 0.0931 (inactive). Besides, the z-score in test [13] is 0.399 (inactive); in test [15], 0.62 (inactive); in test [16] it was 0.17 (inactive); in [17] it was 0.722 (inactive); in test [18] it was 0.419 (inactive); in test [19], 0.702. Moreover, the values for the composite z-score in [14] and in test [20] were 0.107 (inactive) and -0.102, respectively.
`C=C(COC)/C(=C/C[C@@H](OC(C)=O)c1ccc(OCCO)cc1)c1cnc2ccccc2c1`: the z-score in test [1] is 2.32; in [2] it was 1.86; in [3], 0.109; in test [4], -0.83; in [5], -0.175; in [6] it was 2.42. Moreover, the z-score in test [7] is -0.502 (inactive); in test [8], -0.612; in test [9] it was -0.701; in [10], 0.0521 (inactive); in [11], 0.638; in test [12], -1.39 (inactive). Further, the z-score is 0.748 (inactive) in test [13]; -0.128 (inactive) in [15]; -1.49 (inactive) in [16]; 1.06 (inactive) in [17]; 0.968 (inactive) in test [18]; 0.371 in [19]. Moreover, the composite z-score is -5.97 (inactive) in test [14] and 0.241 in [20].
On to `O=C1NC(=O)C2C1C=CC(C(O)c1cccs1)N2Nc1ccc(Cl)cc1Cl` (stereo not given), for which the z-score was -0.599 in test [1]; -0.191 in test [2]; -0.165 in test [3]; -1.71 in [4]; -0.884 in [5]; -2.1 in [6]. The z-score in test [7] was 0.0583 (inactive); in test [8], 0.236; in [9] it was -0.219; in [10] it was -0.523 (inactive); in [11], -1.14; in test [12], -6.97 (inactive). Also, the z-score in test [13] was -0.597 (inactive); in test [15], 1.08 (inactive); in [16] it was 1.45 (inactive); in test [17], 0.0751 (inactive); in test [18] it was -0.86 (inactive); in test [19], -0.229. Moreover, the composite z-score in test [14] was 0.572 (inactive); in [20] it was 0.0374.
Consider `[N-]=[N+]=Nc1ccccc1[C@@H]1OC(c2ccc(OCCCO)cc2)=N[C@]1(CCS(=O)(=O)c1ccccc1)C(N)=O`, for which the z-score in test [1] is -0.811; in test [2] it was -0.267; in [3] it was -0.554; in [4], -0.648; in [5] it was 0.0806; in test [6], -2.73. Further, the z-score in test [7] was -1.91 (inactive); in test [8], -0.0842; in test [9], -0.305; in test [10] it was 0.404 (inactive); in test [11], 0.396; in [12], -0.0185 (inactive). Also, the z-score in test [13] was -0.706 (inactive); in [15], -0.291 (inactive); in [16], -0.0594 (inactive); in test [17], 0.326 (inactive); in [18], -0.397 (inactive); in test [19], -0.699. Besides, the figures for the composite z-score in test [14] and in test [20] were 0.796 (inactive) and 0.0975, respectively.
Regarding `COC(=O)[C@@]1(Cc2ccccc2)[C@H]2c3cc(C(=O)N4CCCC4)n(Cc4ccc(S(C)(=O)=O)cc4)c3C[C@H]2CN1C(=O)c1ccccc1`, the z-score in test [1] is -0.235; in [2] it was 0.949; in test [3], -0.838; in test [4], -1.09; in test [5], -1.68; in test [6] it was 2.43. For the same molecule, the z-score in test [7] is -1.62 (inactive); in [8] it was 0.148; in [9], -0.659; in [10] it was 0.142 (inactive); in test [11], -0.837; in test [12], 0.912 (inactive). The z-score in [13] was -0.774 (inactive); in test [15] it was 0.206 (inactive); in [16], -0.33 (inactive); in test [17] it was -1.33 (inactive); in test [18], -0.195 (inactive); in [19], -1.14. The figures for the composite z-score in test [14] and in test [20] were -0.467 (inactive) and -0.105, respectively.
For `CC(C)NC(=O)[C@@H]1c2ccccc2C(=O)N(C2Cc3ccccc3C2)[C@H]1c1ccc(CO)cc1`, the z-score in test [1] is 1.54; in test [2], -0.27; in test [3], 1.22; in [4], 0.543; in test [5] it was 0.982; in test [6], 3.83. The z-score in test [7] is 0.976 (inactive); in test [8], 0.459; in test [9] it was -0.096; in test [10], 1.81 (inactive); in test [11], 0.785; in [12] it was 0.0928 (inactive). For the same molecule, the z-score in test [13] was 1.16 (inactive); in [15], -0.0528 (inactive); in [16], 0.744 (inactive); in test [17], 0.859 (inactive); in test [18], 0.95 (inactive); in [19], 1.59. Also, the composite z-score in [14] was -0.427 (inactive); in test [20], 0.133.
In the case of `COC(=O)C(CC#Cc1ccc2c(c1)[C@]1(C(=O)N2)[C@H](c2ccc(OCCO)cc2)N2[C@H](c3ccccc3)[C@H](c3ccccc3)OC(=O)[C@H]2[C@@H]1C(=O)Nc1nc2ccccc2s1)C(=O)OC`, the z-score in [1] is 0.214; in [2] it was 0.368; in test [3] it was 0.94; in [4] it was -2.56; in [5] it was -2.73; in test [6] it was -2.98. Moreover, the z-score in test [7] is 1.67 (inactive); in test [8], -1.11; in [9], -1.29; in test [10], 0.84 (inactive); in test [11], 1.51; in [12], 2.09 (inactive). The z-score in [13] was 0.932 (inactive); in test [15], 2.98 (inactive); in [16], 3.16 (inactive); in [17], 1.01 (inactive); in test [18], 0.824 (inactive); in test [19], -0.257. The figures for the composite z-score in [14] and in test [20] were -0.983 (inactive) and -0.138, respectively.
